In PubChem BioAssay (NCI):
Compounds without any hit were thinned out: in the full panel of roughly 83,000, 20% have a hit.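 Plates (96-well) were seeded with cells, treated with compound at one concentration, and incubated for 48 hours before percent growth was determined.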 The source made the active and inactive calls. The calls were made as follows: active = growth percent below 10; inactive = the rest.

Legend:
Assay in all cases: NCI-60 one-dose screen, 48 h (100 = growth as untreated, 0 = no growth, -100 = all killed)
Conditions in all cases: 10 µM unless noted
SR leukemia = test system: SR leukemia
RPMI-8226 leukemia = test system: RPMI-8226 leukemia
OVCAR-8 ovarian = test system: OVCAR-8 ovarian
OVCAR-4 ovarian = test system: OVCAR-4 ovarian
SK-OV-3 ovarian = test system: SK-OV-3 ovarian
OVCAR-3 ovarian = test system: OVCAR-3 ovarian
HS 578T breast = test system: HS 578T breast
NCI/ADR-RES ovarian = test system: NCI/ADR-RES ovarian
IGROV1 ovarian = test system: IGROV1 ovarian
OVCAR-5 ovarian = test system: OVCAR-5 ovarian

Measured: growth

CCCCc1nc(/C=N/Nc2nc(Nc3ccccc3)nc(Nc3ccc(S(N)(=O)=O)cc3)n2)c(Cl)[nH]1
inactive: SR leukemia 11.5% | RPMI-8226 leukemia 96.7% | OVCAR-8 ovarian 90% | OVCAR-4 ovarian 80.6% | SK-OV-3 ovarian 114% | OVCAR-3 ovarian 46.2% | HS 578T breast 77.8% | NCI/ADR-RES ovarian 108%

C[C@@H](Nc1ncnc2ccc(-c3cnc(Cl)c(NS(C)(=O)=O)c3)cc12)c1ccccc1
active: IGROV1 ovarian 3.14%
inactive: SR leukemia 47.6% | RPMI-8226 leukemia 23.9% | OVCAR-8 ovarian 75.9% | OVCAR-4 ovarian 58.3% | SK-OV-3 ovarian 55.6% | OVCAR-3 ovarian 44.6% | HS 578T breast 27.1% | NCI/ADR-RES ovarian 85%

CCOC(=O)c1c(N)c(C#N)cn1-c1cc(OC)c(OC)c(OC)c1
inactive: SR leukemia 105% | RPMI-8226 leukemia 104% | OVCAR-8 ovarian 102% | OVCAR-4 ovarian 107% | SK-OV-3 ovarian 135% | IGROV1 ovarian 105% | OVCAR-3 ovarian 119% | HS 578T breast 99.5% | NCI/ADR-RES ovarian 110%

NC(N)=Nc1ccc(Oc2cccc(NC(N)=Nc3ccc(I)cc3F)c2)cc1
inactive: SR leukemia 48.1% | RPMI-8226 leukemia 62.3% | OVCAR-8 ovarian 90.5% | OVCAR-4 ovarian 81.3% | SK-OV-3 ovarian 70.1% | IGROV1 ovarian 32.9% | OVCAR-3 ovarian 75.7% | HS 578T breast 61.1%

O=C(NNc1nc2cc(F)ccc2n2cccc12)c1ccncn1
inactive: RPMI-8226 leukemia 16.8% | OVCAR-8 ovarian 18.7% | OVCAR-5 ovarian 45% | IGROV1 ovarian 15.5% | HS 578T breast 42.8%
active: SR leukemia 8.74% | OVCAR-4 ovarian -6.78% | OVCAR-3 ovarian 5.01% | NCI/ADR-RES ovarian 5.87%

COc1ccccc1NC1=C(Cl)C(=O)c2nc(C)ccc2C1=O
active: SR leukemia -27.9% | RPMI-8226 leukemia -30.4% | OVCAR-8 ovarian 9.87% | OVCAR-4 ovarian -98.2% | IGROV1 ovarian -83.5% | OVCAR-3 ovarian -85.9% | NCI/ADR-RES ovarian 7.08%
inactive: SK-OV-3 ovarian 88.3% | HS 578T breast 72.1%

CS(=O)(=O)Nc1cc(-c2ccc3ncc(C#N)c(NCc4ccccc4O)c3c2)cnc1Cl
active: SR leukemia 6.89% | RPMI-8226 leukemia -21% | OVCAR-8 ovarian 8.27% | SK-OV-3 ovarian -5.88% | IGROV1 ovarian -41.8% | OVCAR-3 ovarian 3.31% | HS 578T breast -17.9%
inactive: OVCAR-4 ovarian 14.1% | NCI/ADR-RES ovarian 42.4%

COc1ccc(CCOc2cc3c(cc2OC)CCN(C(=O)NCc2cocn2)C3c2ccc(C)cc2C)cc1 (stereo not drawn)
active: SR leukemia 5.38% | RPMI-8226 leukemia 7.04% | HS 578T breast -4.03% | NCI/ADR-RES ovarian 4.95%
inactive: OVCAR-8 ovarian 17.9% | OVCAR-4 ovarian 51.5% | SK-OV-3 ovarian 38% | IGROV1 ovarian 12.9%

Nc1ncc(-c2ccc3ncnc(N4CCc5cc(F)c(F)cc54)c3c2)cn1
active: RPMI-8226 leukemia 4.99% | SK-OV-3 ovarian 9.09% | IGROV1 ovarian -6.07% | HS 578T breast -15.4%
inactive: SR leukemia 23.9% | OVCAR-8 ovarian 33.3% | OVCAR-4 ovarian 43.9% | OVCAR-3 ovarian 26.3% | NCI/ADR-RES ovarian 35.8%

CN1CCN(Cc2ccc(NC(=O)c3cncc(C#Cc4cnc5ccc(OCC6(C)COC6)nn45)c3)cc2C(F)(F)F)CC1
active: SR leukemia -13.9% | RPMI-8226 leukemia -17.7% | OVCAR-8 ovarian -15.3% | OVCAR-4 ovarian -54.7% | SK-OV-3 ovarian -90.8% | IGROV1 ovarian -63.8% | OVCAR-3 ovarian -74.5% | HS 578T breast -50.2% | NCI/ADR-RES ovarian -58.1%

CCNC(=O)Oc1ccc(/C(=C(/C)c2ccccc2)c2ccc(OCCN3CCCCCC3)cc2)cc1
active: SR leukemia 0.632% | RPMI-8226 leukemia -32.8% | OVCAR-8 ovarian 7.06% | OVCAR-3 ovarian 6.04% | HS 578T breast -12.8%
inactive: OVCAR-4 ovarian 36.4% | SK-OV-3 ovarian 51.8% | IGROV1 ovarian 32.9% | NCI/ADR-RES ovarian 24.4%

CCCn1cnc2c(c1=N)C(c1ccc(Cl)cc1)c1sc3c(C)cccc3c1O2 (stereo not drawn)
active: RPMI-8226 leukemia 1.37% | OVCAR-3 ovarian 2.26% | NCI/ADR-RES ovarian 7.18%
inactive: SR leukemia 12.6% | OVCAR-8 ovarian 23.5% | OVCAR-4 ovarian 89.2% | SK-OV-3 ovarian 44.2% | IGROV1 ovarian 23.7% | HS 578T breast 15.4%

NC(N)=Nc1ccc(Oc2cccc(Nc3ccc(Cl)c(C(F)(F)F)c3)c2)cc1
active: SR leukemia -26.4%
inactive: RPMI-8226 leukemia 33.7% | OVCAR-8 ovarian 68.6% | OVCAR-4 ovarian 55.6% | SK-OV-3 ovarian 82.6% | IGROV1 ovarian 17.2% | OVCAR-3 ovarian 35% | HS 578T breast 52% | NCI/ADR-RES ovarian 91.6%

CCOP(=O)(OCC)OC[C@]12CCC(C)(C)C=C1[C@H]1CC[C@@H]3[C@@]4(C)CC[C@H](OP(=O)(OCC)OCC)C(C)(C)[C@@H]4CC[C@@]3(C)[C@]1(C)CC2
active: SR leukemia -27.4% | RPMI-8226 leukemia -43% | OVCAR-8 ovarian -27.3% | OVCAR-4 ovarian -1.21% | SK-OV-3 ovarian -2.62% | IGROV1 ovarian -20% | OVCAR-3 ovarian -85.5% | HS 578T breast -13.5% | NCI/ADR-RES ovarian 0.702%

COc1ccc(S(=O)(=O)NCCCNc2nccc(-c3cn(C(C)(C)C)nc3-c3ccc(Cl)c(OC)c3)n2)cc1
inactive: SR leukemia 48.8% | RPMI-8226 leukemia 84.7% | OVCAR-8 ovarian 87.9% | OVCAR-4 ovarian 58.9% | SK-OV-3 ovarian 103% | IGROV1 ovarian 57.9% | OVCAR-3 ovarian 97.5% | HS 578T breast 82.9% | NCI/ADR-RES ovarian 87.8%

CC(Nc1c(C#N)cnc2ccc(-c3cnc(N)nc3)cc12)c1ccccc1 (stereo not drawn)
active: RPMI-8226 leukemia -11% | SK-OV-3 ovarian -0.597% | IGROV1 ovarian -16% | HS 578T breast -22.5%
inactive: SR leukemia 14% | OVCAR-8 ovarian 21.3% | OVCAR-4 ovarian 16.5% | OVCAR-3 ovarian 15.3% | NCI/ADR-RES ovarian 19.3%

NC(N)=Nc1ccc(Oc2cccc(Nc3ccc(Cl)c(C(F)(F)F)c3)c2)cn1
inactive: SK-OV-3 ovarian 36.8% | NCI/ADR-RES ovarian 53.6%
active: SR leukemia -54.6% | RPMI-8226 leukemia -29.6% | OVCAR-8 ovarian -66% | OVCAR-4 ovarian 6.69% | IGROV1 ovarian -38.2% | OVCAR-3 ovarian -93.8% | HS 578T breast -2.57%

O=C(O)c1ccc(-n2cc(CNc3cc(F)c(F)c(F)c3)c(-c3cccc(F)c3)n2)cc1
inactive: SR leukemia 80.4% | RPMI-8226 leukemia 86.7% | OVCAR-8 ovarian 82.8% | OVCAR-4 ovarian 95.5% | SK-OV-3 ovarian 113% | IGROV1 ovarian 98.8% | OVCAR-3 ovarian 96.1% | HS 578T breast 102%

Nc1nc(-c2cccc([N+](=O)[O-])c2)c(N=Nc2ccccc2)s1
inactive: SR leukemia 56.1% | RPMI-8226 leukemia 52.9% | OVCAR-8 ovarian 58.2% | OVCAR-4 ovarian 59.2% | SK-OV-3 ovarian 62.3% | IGROV1 ovarian 82.5% | HS 578T breast 70.4% | NCI/ADR-RES ovarian 54.9%

Cc1ccc2sc3c(c2c1)OC(N)=C(C#N)C3c1ccc(Cl)cc1 (stereo not drawn)
inactive: RPMI-8226 leukemia 93.2% | OVCAR-8 ovarian 96.7% | OVCAR-5 ovarian 93.4% | OVCAR-4 ovarian 91.1% | SK-OV-3 ovarian 85.7% | IGROV1 ovarian 65.2% | HS 578T breast 78.3% | NCI/ADR-RES ovarian 76.2%

C#CCOc1ccc(/C=N\Nc2nc(-c3ccc(C)cc3)cs2)cc1OC
inactive: SR leukemia 83.2% | RPMI-8226 leukemia 68.3% | OVCAR-5 ovarian 96.8% | OVCAR-4 ovarian 76.8% | SK-OV-3 ovarian 87.6% | OVCAR-3 ovarian 99.3% | HS 578T breast 111%

O=S(=O)(Nc1ccc(I)cc1Cl)c1ccc(-c2cnc(C3CC3)o2)cc1
inactive: SR leukemia 34.5% | OVCAR-8 ovarian 62.2% | OVCAR-5 ovarian 75.4% | OVCAR-4 ovarian 67% | SK-OV-3 ovarian 57.8% | IGROV1 ovarian 43.2% | HS 578T breast 17.3% | NCI/ADR-RES ovarian 28.1%
active: OVCAR-3 ovarian -10.4%

c1cn2c(ccc3nc(-c4cn[nH]c4)c4c(c32)CCCC4)n1
inactive: RPMI-8226 leukemia 80.7% | OVCAR-8 ovarian 57.1% | OVCAR-5 ovarian 99.4% | OVCAR-4 ovarian 77.9% | HS 578T breast 31.5% | NCI/ADR-RES ovarian 77.3%
active: SK-OV-3 ovarian -10.1%

Cc1cc(-c2ccc(Cl)cc2)n(Cc2nnc(SCC(=O)Nc3ccc(S(N)(=O)=O)cc3)n2C2CCCCC2)n1
inactive: RPMI-8226 leukemia 102% | OVCAR-8 ovarian 99.2% | OVCAR-5 ovarian 107% | OVCAR-4 ovarian 109% | SK-OV-3 ovarian 106% | IGROV1 ovarian 104% | HS 578T breast 100% | NCI/ADR-RES ovarian 106%

COc1cc2oc(-c3cccc(NC(=O)c4cc(N)ccc4Cl)c3)cc(=O)c2c(OC)c1OC
inactive: SR leukemia 82.6% | RPMI-8226 leukemia 60.2% | OVCAR-5 ovarian 109% | OVCAR-4 ovarian 97.6% | SK-OV-3 ovarian 124% | OVCAR-3 ovarian 104% | HS 578T breast 114% | NCI/ADR-RES ovarian 100%

O=S(=O)(Nc1ccc2c(c1)OCO2)c1ccc(-c2cnc(C3CC3)o2)cc1
inactive: SR leukemia 26.6% | OVCAR-8 ovarian 46.8% | OVCAR-4 ovarian 36.3% | SK-OV-3 ovarian 62.1% | IGROV1 ovarian 40.6% | HS 578T breast 45.5% | NCI/ADR-RES ovarian 16.6%
active: OVCAR-3 ovarian 7.46%

CC(c1ccccc1)N1CSc2nc3ncncc3n2C1 (stereo not drawn)
inactive: SR leukemia 88.2% | RPMI-8226 leukemia 26.4% | OVCAR-5 ovarian 39.7% | OVCAR-4 ovarian 27.1% | SK-OV-3 ovarian 24.8% | IGROV1 ovarian 45.5% | OVCAR-3 ovarian 33.1% | HS 578T breast 64.2% | NCI/ADR-RES ovarian 26.7%

COC(=O)/C=C/c1c(C2(C)NC(=O)c3ccccc3N2)c(=O)oc2ccc(Cl)cc12 (stereo not drawn)
inactive: SR leukemia 108% | RPMI-8226 leukemia 94.7% | OVCAR-5 ovarian 101% | OVCAR-4 ovarian 98.7% | SK-OV-3 ovarian 106% | IGROV1 ovarian 68.1% | OVCAR-3 ovarian 102% | HS 578T breast 90.9% | NCI/ADR-RES ovarian 98.3%

C=C(C=O)[C@@H]1CC[C@]2(CO)CC[C@]3(C)[C@H](CC[C@@H]4[C@@]5(C)CCCNC(C)(C)[C@@H]5CC[C@]43C)[C@@H]12
active: SR leukemia 3.73% | OVCAR-3 ovarian 3.49%
inactive: OVCAR-8 ovarian 50.8% | OVCAR-5 ovarian 88.7% | OVCAR-4 ovarian 87% | SK-OV-3 ovarian 104% | IGROV1 ovarian 52.8% | HS 578T breast 71.8% | NCI/ADR-RES ovarian 65.3%
